This passage reports activity change results from PubChem BioAssay AID2094 (Broad Institute, 2009).

SMILES strings stand for the structures. In all, about 300,000 compounds went through this assay and about 1,200 (0.4%) were called active. The full list was thinned out, with actives kept by preference. Unmarked numbers belong to inactive results. Rule as the data show it: active = activity change below about -75% (passing the limit was not always enough); inconclusive = no clear call, values can overlap the other calls.

A short description of the assay: modulation of AI-2 quorum-sensing luminescence – JMH597 strain, luminescence/OD600 ratio, primary screen (AID 2094).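 Also: luminescence divided by OD600 gain over 9 h not by final OD600 alone.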 As to conditions: Vibrio harveyi JMH597 AI-2 luminescence/OD600 ratio, 9 h; at 7.5 µM; stronger effect = lower value; 0 = neutral-control median; strain lacks LuxN and CqsS sensors.
`CCCNC(=O)c1ccc(N2CCC3(CC2)CC(c2cccc(Br)c2)=NO3)c(NC(=O)c2ccco2)c1`: the activity change was 20.3%.
Consider `O=C(COc1ncnc2c(Cl)cc(Cl)cc12)N1CCN(S(=O)(=O)c2ccccc2)CC1`, for which the activity change is 8.92%.
Under `O=C1COc2ccc(S(=O)(=O)NCCc3ccc(Cl)cc3)cc2N1` stands -21.2%; under `O=C(c1ccc(-c2ccccc2)cc1)C1CCCN(C(=O)c2cncs2)C1` (stereo unspecified), -77.4% (active); under `CN(Cc1cccnc1)C(=O)c1cc(COc2ccc3ncccc3c2)on1`, 38.5%.
With `CC12CCC(=O)N1C(C(=O)NCCN1C(=O)S/C(=C\c3ccccc3F)C1=O)CS2` (stereo unspecified), the activity change is 17%.
For `CC(=O)NC(CC(=O)Nc1cccc(S(=O)(=O)N2CCCC2)c1)c1ccccc1` (stereo unspecified), the activity change is 3.39%.
As for `COc1cc(NC(=O)c2ccccc2NS(=O)(=O)c2ccc(Cl)s2)cc(OC)c1`, the activity change was 26.9%.
With `COC(=O)CSc1snnc1-c1ccc(Cl)c(Cl)c1`, the activity change was 9.65%.
Regarding `O=C(/C=C/c1ccc([N+](=O)[O-])o1)NNC(=O)c1ccc(F)cc1`, the activity change is -90.7% (active).
The value for `COc1ccc(NC(=O)[C@H](NC(=O)[C@@H]2Cc3ccccc3CN2)c2ccccc2)cc1` was 13.8%; that for `COC(=O)c1ccc(CSc2nncn2N)cc1` was 26.7%; that for `Cc1ccc(N2CCN(S(=O)(=O)N(C)C)CC2)cc1Cl` was 10.7%.
The value for `CSCCC(NC(=O)COc1ccccc1)C(=O)OCC(=O)c1cc2ccccc2o1` (stereo unspecified) was 8.03%; that for `COc1ccc(-c2cc(C(=O)N(C)CC(=O)Nc3ccccc3Cl)c3ccccc3n2)cc1OC` was 20%; that for `CC(C)(C)c1ccc(OC2=CS(=O)(=O)c3ccccc32)cc1` was -84.2% (active).
Turning to `Cc1cccc(N2CCN(S(=O)(=O)c3ccc(-c4cc(C)no4)s3)CC2C)c1` (stereo unspecified), the activity change was 7.14%.
In the case of `Cc1cc(C)cc(NC(=O)COC(=O)c2cc(C)oc2C)c1`, the activity change was -17%.
Consider `Cc1ccc(CCCOC(=O)C[N+]2(C)CCCCC2)cc1`, for which the activity change was 20.1%.
Under `CCOc1ccc(-n2c(SCC(=O)Nc3ccc(OC)cc3)nc3sc4c(c3c2=O)CCN(C)C4)cc1` stands 20.9%; under `O=C(Nc1ccccc1Cl)/C(Cl)=C(\Cl)S(=O)c1ccccc1` (stereo unspecified), -84.8% (active); under `O=C(/C=C\c1cn(-c2ccccc2)nc1-c1cccs1)N1CCOCC1`, 28.5%.
Regarding `CN(Cc1cnccn1)C(=O)c1cc(COc2cccc(C(F)(F)F)c2)on1`, the activity change is -92.5% (active).
For the compound `CCCCCCNCCn1cnc2c(N)ncnc21`, the activity change is 19.1%.
The value for `O=C(Cc1ccc([N+](=O)[O-])cc1)Nc1ccc(C(=O)N2CCOCC2)cc1` was 31%; that for `Cc1c(NC(=O)C(C)OC(=O)c2c3c(nc4ccccc24)CCC(C)C3)c(=O)n(-c2ccccc2)n1C` (stereo unspecified) was 5.39%.
